Measurements published in PubChem BioAssay (NCI).
Compounds without any hit were thinned out: in the full panel of roughly 83,000, 20% have a hit.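 Values shown are percent growth following 48 h exposure of cells in 96-well plates to a single concentration of compound; below 10 was considered active.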 Values without a mark were called inactive. Activity calls are given as the source filed them.

Assays:
Test in all cases: NCI-60 one-dose screen, 48 h (100 = growth as untreated, 0 = no growth, -100 = all killed)
Settings in all cases: 10 µM
HT29 colon = tested on: HT29 colon
SNB-75 CNS = tested on: SNB-75 CNS
SNB-19 CNS = tested on: SNB-19 CNS
U251 CNS = tested on: U251 CNS
PC-3 prostate = tested on: PC-3 prostate
SK-MEL-5 melanoma = tested on: SK-MEL-5 melanoma
UACC-62 melanoma = tested on: UACC-62 melanoma
LOX IMVI melanoma = tested on: LOX IMVI melanoma
SK-MEL-28 melanoma = tested on: SK-MEL-28 melanoma
SK-MEL-2 melanoma = tested on: SK-MEL-2 melanoma

| SMILES | growth (HT29 colon) | growth (SNB-75 CNS) [%] | growth (SNB-19 CNS) | growth (U251 CNS) | growth (PC-3 prostate) | growth (SK-MEL-5 melanoma) | growth (UACC-62 melanoma) | growth (LOX IMVI melanoma) | growth (SK-MEL-28 melanoma) | growth (SK-MEL-2 melanoma) |
| --- | --- | --- | --- | --- | --- | --- | --- | --- | --- | --- |
| CC(C)=CCc1cc(O)cc2c1OC(C=C(C)C)C1=C2C(=O)C2=C(NCCS2(=O)=O)C1=O (stereo not given) | -14.9% (active) | 18.5 | -44.5% (active) | -85% (active) | 10% | -96.7% (active) | -18.9% (active) | -56.2% (active) | -33.4% (active) | -28.9% (active) |
| CC1(C)N=C(N)N=C(N)N1c1ccc(CCc2ccccc2)c(Cl)c1 | 1.41% (active) | 35.8 | 31.6% | 13.2% | 18.7% | 0.745% (active) | 23% | 12.6% | 30.3% | 34.9% |
| N#CCCN(NC(=O)OCc1ccccc1)C(=O)OCc1ccccc1 | 106% | 81.4 | 108% | 102% | 93.4% | 108% | 101% | 94.3% | 119% | 106% |
| CCCCOC(=O)Oc1ccc(C(=O)Oc2ccc(OCC)cc2)cc1 | 108% | 111 | 102% | 88.9% | 93.2% | 102% | 104% | 96.3% | 109% | 112% |
| c1ccc(CO[C@H]2CO[C@H]3[C@@H]2OC[C@H]3OCc2ccccc2)cc1 | 107% | 111 | 101% | 104% | 90.6% | 101% | 95.9% | 98.4% | 105% | 104% |
| Cn1c([N+](=O)[O-])cnc1/C=C1\Oc2cc(Cl)ccc2C1=O | -25.4% (active) | 65.6 | 15.6% | -9% (active) | -12.5% (active) | -77.4% (active) | 7.22% (active) | -60.3% (active) | -9.7% (active) | -55.2% (active) |
| C#Cc1ccc(-n2c(/C=C/c3cc(OC)cc(OC)c3)nc3ncccc3c2=O)cc1 | 100% | 55 | 98% | 72% | 68.5% | 60.7% | 85.8% | 76.2% | 96.7% | 53.7% |
| COc1ccc(NC(=O)Cc2nc3nc4sc(C)c(C)c4c(=O)n3[nH]2)cc1 | 94.1% | 101 | 105% | 91.2% | 95.9% | 86.7% | 107% | 89.7% | 115% | 103% |
| COc1ccc(-c2nc3ncccn3c2-c2nnc(-c3ccc(F)cc3)o2)cc1 | 107% | 94.7 | 96.9% | 106% | 92.8% | 91.8% | 91.1% | 87.7% | 99.5% | 111% |
| COc1ccc(-n2c(SCc3cc(OC)c(OC)c(OC)c3)nc3ccc(C)cc3c2=O)cc1 | 21.9% | 44.4 | 83.7% | 69.1% | 75% | 54.9% | 56.7% | 63% | 74% | 64.8% |
